The list is not random: actives were taken first. Their share in the collection is about 3.5%.
TEAD-YAP block: TEAD-YAP interaction inhibition, primary screen, TEAD-YAP interaction inhibitor project, luminescence, HEK-TIYL cells; TEAD-Gal4/YAP UAS-luciferase luminescence; inhibition, % at 9.12 µM; 640,000 compounds, 1.4% hits; AID 1259422, 2018; in the data active = inhibition above about 32%;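 also: 0% = median of test compound wells and 100% = reference inhibitor wells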
GPR151 ag: activators of human GPR151, primary screen, cell-based, PathHunter beta-arrestin, luminescence | G-protein coupled receptor 151 (Homo sapiens), Q8TDV0 | PathHunter beta-arrestin GPR151 cells | activation, % at 11.2 µM | 650,000 compounds, 1% hits; in the data active = activation above about 4.9%;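 also: 0% = median of compound wells and 100% = cells with positive control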
Target sequence (Q8TDV0 whole entry, looked up): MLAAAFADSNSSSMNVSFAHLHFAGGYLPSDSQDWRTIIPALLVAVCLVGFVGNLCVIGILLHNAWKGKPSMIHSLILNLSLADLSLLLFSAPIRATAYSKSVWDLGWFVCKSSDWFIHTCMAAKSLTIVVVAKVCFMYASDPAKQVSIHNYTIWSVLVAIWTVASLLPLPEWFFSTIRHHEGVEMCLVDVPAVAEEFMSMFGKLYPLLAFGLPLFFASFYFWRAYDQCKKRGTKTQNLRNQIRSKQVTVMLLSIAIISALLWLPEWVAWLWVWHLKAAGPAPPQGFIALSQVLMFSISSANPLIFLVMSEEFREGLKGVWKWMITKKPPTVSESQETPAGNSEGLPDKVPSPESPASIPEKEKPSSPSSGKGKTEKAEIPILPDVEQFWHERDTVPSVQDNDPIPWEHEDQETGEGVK
FBW7 act: FBW7 E3 ligase activators, primary screen, biochemical, AlphaScreen, human; 650,000 compounds, 0.13% hits; normalized activity (activation), % at 26.1 µM; F-box/WD repeat-containing protein 7 (Homo sapiens), Q969H0; AlphaScreen FBW7–phospho-cyclin E peptide binding, activator screen; in the data active = normalized activity above about 1.9%;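 also: purified mutant Fbw7 with reduced substrate affinity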
MITF inh: MITF inhibitors, primary screen, biochemical, AlphaScreen, human. AlphaScreen MITF homodimerization, bead proximity signal. 650,000 compounds, 0.91% hits. inhibition, % at 2.6 µM. Microphthalmia-associated transcription factor (Homo sapiens), O75030. AID 1259374, 2018; in the data active = inhibition above about 50%;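 also: 0% = vehicle wells with protein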
The depositor's hits bear a star; ! = not confirmed by another sample.

SMILES | TEAD-YAP block | GPR151 ag | FBW7 act | MITF inh
COc1ccc2[nH]c(=O)c(CN(Cc3cccnc3)C(=O)Nc3ccc(F)cc3)cc2c1 | 46* | 0 | 1 | 13
Cc1cc2c(cc1C)CN(c1cccc(C(=O)O)c1)C2 | 34* | -1 | 0 | 9
Oc1ccc(/C=N/Nc2nn[nH]n2)c(O)c1O | 4 | 0 | -1 | 95*
C=CCOc1ccc(C=C2C(=O)N(C)C(=S)N(C)C2=O)cc1OC | 0 | 0 | 0 | 67*
CNC(=O)c1ccccc1Nc1cc(Nc2ccc(N3CCOCC3)cc2OC)ncc1C | 44* | -1 | 0 | 13
Oc1ccc(C2=Nn3c(nnc3-c3ccc(Br)cc3)SC2)cc1O | 66* | 2 | 0 | -3
CCOc1ccc(NC(=O)c2cc(S(=O)(=O)NCc3ccccc3Cl)ccc2F)cc1 | 45* | -1 | 0 | -19
CC[n+]1c(/C=C2\Sc3ccccc3N2C)ccc2ccc(C)cc21 | 77* | 0 | 0 | 1
Cc1cc(=O)n2c(-c3cccc(NC(=O)c4ccccn4)c3)csc2n1 | 3 | 0 | 0 | -9
O=c1c2cccnc2[nH]c(=S)n1CCN1CCN(c2ccccc2)CC1 | 6 | 1 | 0 | -18
C/C(=N\NC(=O)c1ccc(O)c(O)c1)c1ccc(Br)c([N+](=O)[O-])c1 | 32* | -2 | 0 | 20
O=C(CSCCc1ccccn1)Nc1ccc(Cl)c(Cl)c1 | 1 | 1 | 0 | 4
Cc1cncc2cccc(NC3CCNC3)c12 (stereo unspecified) | 69* | 0 | 0 | 8
CCOc1cc(/C=C2\SC(N)=NC2=O)ccc1OC(=O)c1cccs1 | 35* | -2 | 0 | -1
O=C(CC1C(=O)N(c2ccc(Cl)cc2)C(=S)N1CCc1ccc(Cl)cc1)Nc1ccc(F)cc1 (stereo unspecified) | -11 | -1 | 2.0* | 21
COc1ccc(N2C(=O)CC(SCCN)C2=O)cc1 (stereo unspecified) | -29 | -1 | 2.5* | 27
N#C/C(=C\c1ccc(O)cc1O)c1nc2ccccc2[nH]1 | -33 | -5 | 0 | -4
COc1cc(C2C(C#N)=C(N)N(N(C)C)C3=C2C(=O)CC(c2ccccc2)C3)cc(OC)c1OC (stereo unspecified) | 57* | 0 | 0 | -2
CC(=O)c1cccc(NC(=O)c2cnn3ccccc23)c1 | 5 | -3 | 0 | 6
COc1cccc(/C=N/NC(=O)CSc2cc(C)nc3c(C)cccc23)c1O | 32* | 1 | 0 | 8
CCCOC(=O)c1ccc(NC(=O)CSc2ccccc2)cc1 | -11 | 0 | 0 | 3
N#CC12C(N)=NC3(OCCO3)C1(C#N)C2c1ccccc1Br (stereo unspecified) | -1 | 1 | 0 | 12
COc1ccccc1/C=C/CN1CCNC(=O)C1CC(=O)NCCC1=CCCCC1 (stereo unspecified) | -7 | 0 | 0 | 6
Cc1ncn(-c2ccc(Nc3ncc4cccc(-c5cccnc5)c4n3)cc2)n1 | 46* | 0 | 1 | 15
COc1ccc(CCNC(=O)c2cnc(SC)nc2C)c(OC)c1 | 3 | 2 | 0 | 10
SMILES | TEAD-YAP block | GPR151 ag | FBW7 act | MITF inh
Clc1cnc(Nc2ccc(-n3cnc(N4CCOCC4)n3)cc2)nc1-c1cn[nH]c1 | 55* | -1 | 0 | 0
Nc1c(-c2ccccc2)cnc2c(-c3ccccc3)cnn12 | 41* | 0 | 0 | -4
COc1ccc2oc(C)c(C(=O)c3oc4ccccc4c3N)c2c1 | 34* | -1 | 0 | -3
Cc1ccc(-c2nnc(CCC(=O)NCCOc3cccnc3)o2)s1 | -1 | 1 | 0 | -1
O=C(CC1CCCCC1)Nc1nnc2n1CCS2 | -4 | 1 | 3.1* | 19
CCCCC(CC)C(=O)Nc1ncc([N+](=O)[O-])s1 (stereo unspecified) | 44* | 0 | 0 | 10
COc1cc(OC)c(OC)cc1/C=N\NC(=O)c1cc(O)c(O)c(O)c1 | -2 | 1 | 0 | 66*
O=C(NCc1ccccc1)c1cccc(Nc2ccc(N3CCOCC3)cc2)n1 | 25 | 3 | 0 | 7
COCCOC(=O)C1=C(C)NC(C)=C(C#N)C1c1ccccc1OC(F)F (stereo unspecified) | 9 | -1 | 0 | -1
CC1=C(C(=O)OCc2ccc3c(c2)OCO3)C(c2ccccc2)NC(=O)N1 (stereo unspecified) | 51* | 1 | 0 | 15
O=c1cc(CNCc2cccs2)c2cc3c(cc2o1)CCC3 | 45* | -2 | 0 | 0
CCn1c(SCC(=O)OCC(=O)Nc2ccc(C)c(F)c2)nnc1-c1cccs1 | -6 | 1 | 0 | 5
CN(C)c1ccc(/C=N/NC(=S)Nc2cccc(C(=O)O)c2)cc1 | 64* | 1 | 0 | -7
COC(=O)c1c(NC(=S)Nc2cnccn2)sc2c1CCC(C)C2 (stereo unspecified) | -2 | 2 | 0 | 1
Cc1cccc(N(CC(=O)NCc2ccccn2)S(C)(=O)=O)c1C | 4 | 1 | 0 | -9
CC(C)N(CCNc1nc(Nc2ccc(N3CCOCC3)cc2)nc2c1ncn2-c1ccsc1)C(C)C | 39* | -2 | 0 | -2
O=[N+]([O-])c1ccccc1NC(=S)N/N=C/c1ccc(O)c(O)c1O | 49* | 1 | -1 | 57*
COc1ccccc1/C=C/C(=O)c1c(C)cc(C)[nH]c1=O | 37* | -1 | 0 | -2
CC(C)(C)c1ccc(C2CC2C(=O)N/N=C\c2ccc[nH]2)cc1 (stereo unspecified) | 91* | 0 | 0 | 5
COc1ccc(/C=N/Nc2nc(-c3cc4cc(OC)ccc4oc3=O)cs2)cc1 | -9 | 0 | 0 | 8
CC(C)n1c(=O)[nH]c2c(C(N)=O)nc(-c3ccccc3)nc21 | 10 | -2 | 0 | 7
CC(=O)c1cccc(-c2nc(Nc3ccccc3)c3ncn(-c4ccsc4)c3n2)c1 | -4 | 1 | 0 | -20
O=C(CN1C(=O)C2C3C=CC(C3)C2C1=O)Nc1c2ccccc2nc2ccccc12 (stereo unspecified) | 72* | 0 | 0 | 4
Cc1ccc(-n2cc(-c3ccc(Cl)cc3)nc2SCC(=O)Nc2ccccc2)cc1 | -12 | -1 | 0 | 0
NC(=O)NC(CC(=O)OCC(=O)Nc1ccc2c(c1)CCC2)c1ccc(Cl)cc1 (stereo unspecified) | 5 | 0 | 0 | 13
SMILES | TEAD-YAP block | GPR151 ag | FBW7 act | MITF inh
CC(C)n1cc(-c2ccc3ccccc3n2)cn1 | 82* | -9 | 0 | 0
COc1ccc(-c2nc3cc(N)ccc3o2)cc1Br | -19 | -1 | 0 | -7
COc1ccccc1-c1c(C)nn2c(NCc3ccccc3)cc(C)nc12 | 1 | -1 | 0 | 11
O=C(NCCc1ccccc1)c1cc(-c2cccc(O)c2)on1 | -38 | 0 | 0 | 2
O=[N+]([O-])c1ccccc1S(=O)(=O)N1CCN(c2ncccn2)CC1 | -2 | 0 | 0 | -2
COc1ccc(/C=C/C(=O)C(C(N)=O)=C2SCS2)cc1 | -38 | 0 | 0 | 5
Cc1sc(NC(=O)c2ccncc2)nc1-c1ccc2c(c1)CCN2C(=O)C1CC1 | 38* | 0 | 0 | -13

Bioassay records as filed in PubChem BioAssay.
